Consider 37 compounds from PubChem BioAssay (NCI).

Several values for one entry are separate records, joined by “and”; a condition that tells them apart may be missing. Equal values may be shown once. The panel holds about 83,000 compounds, 20% with a hit somewhere; the sample as a whole holds those more often.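 Method: cells in 96-well plates; compound added at one concentration; 48 h incubation; percent growth measured; values under 10 scored active.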 Values without a mark were called inactive. Activity calls are given as the source filed them.

The subject of the first assay is HT29 colon. In words: NCI-60 one-dose screen, 48 h (100 = growth as untreated, 0 = no growth, -100 = all killed). To be noted: 10 µM. The procedure:
Growth inhibition of the HT29 human tumor cell line is measured as a screen for anti-cancer activity. Cells are grown in 96 well plates and exposed to the test compound for 48 hours. Compounds are tested at a single concentration, which is 10^-5 M for most compounds. The reported endpoint is percent growth (GI% or GIPRCNT), where numbers from 0 - 100% represent growth inhibition, and numbers from -100% - 0 represent cell death. For example, a value of 40 represents 60% growth inhibition. A value of 0 means no net growth occurred over the course of the experiment. A value of -40 indicates 40% of cells at the beginning of the experiment died by the end of the experiment. A value of -100 means all cells are dead at the end of the experiment.
NCI-60 Human Tumor Cell Lines Screen was performed using the standard one-dose NCI protocol, which is described in more detail at https://dtp.cancer.gov/discovery_development/nci-60/default.htm.
Compounds with GIPRCNT values below 10 were considered active. Activity score was based on GIPRCNT using the following formula: […]
Score is 0 for GIPRCNT values of 100 or above, 50 for GIPRCNT values of 0, and 100 for GIPRCNT values of -100.
As to `O=C(O)c1c(Cl)c(Cl)c(Cl)c(Cl)c1-c1c2cc(I)c(=O)c(I)c-2oc2c(I)c(O)c(I)cc12`, the growth was 105% and 104% and 95.2%.
Turning to `COc1ccc(-c2cscc2N)cc1`, the growth is 97.7%.
For the compound `O=C(Nc1c(Cl)cccc1Cl)Oc1cccc2cccnc12`, the growth was 79.4%.

Staying with this assay, now noted: 10 µM unless noted.
Take `CN(C)CCOc1ccc2c(c1)C(=O)/C(=C\c1ncc([N+](=O)[O-])n1C)C2`: the growth is -32.6% (active).
The same measure, in the same setting: in the case of `N#Cc1ccc([N+](=O)[O-])o1` it was 93.9%; in that of `C[N+](C)=c1ccc2nc3c(cc(NCCCNc4cc5oc6cc(=[N+](C)C)ccc-6nc5c5ccccc45)c4ccccc43)oc-2c1`, -32.5% (active).
Still for that read-out and setting: the figure for `O=Nc1ccccc1N=O` is 81.6%; for `O=C(Nc1ccccc1)Oc1c(Cl)c(Cl)c(Cl)c(Cl)c1Cl` it is 104% and 96.6%.
As for `CCCCCCCCCCCCCCNCc1ccccc1`, the growth is 26.1%.
As to `CC1SC(=S)N(c2ccc(Cl)cc2)C1=O` (stereo not given), the growth is 105% and 98.8%.
On the same count and under the same terms, the figure for `CC(=O)ON=C1C=CC(=C(C#N)c2ccccc2)C=C1` is 82.2%; for `COc1ccccc1OC(=O)Oc1ccccc1OC` it is 102% and 95.7%.
Regarding `O=C1OCc2cccc3cccc1c23`, the growth is 105%.
Take `CCCCCCCCCCCCCCCC[N+](C)(CCO)Cc1cnc[nH]1` (stereo not given): the growth was -58.8% (active).
Still for that read-out and setting: the figure for `O=C(CC1(O)C(=O)Nc2c(Cl)ccc(Cl)c21)c1ccc(Cl)cc1Cl` (stereo not given) is 90.3%; for `Cc1c2ccccc2c(C)c2c1ccc1ccccc12` it is 92.9%; for `C/C=C1\SC(=S)NC1=O` it is 108%.
Same read-out and setting: in the case of `N[C@H](C(=O)O)[C@@H]1CC(Cl)=NO1` it was 17.3% [20 µM].
For `COc1cc(/C=C/C(C)=O)ccc1O`, the growth is 109% and 125%.
Turning to `CC1OC(OC2C(OC3CCC4(C)C(CCC5(C)C4CC=C4C6CC(C)(C)CCC6(CO)C(O)CC45C)C3(C)C)OC(C(=O)O)C(OC3OC(COC4OC(CO)C(O)C(O)C4O)C(O)C(O)C3O)C2O)C(O)C(O)C1O` (stereo not given), the growth was -44.6% (active).
On the same count and under the same terms, the figure for `CC1=CC(O)C2CC1C2(C)C` (stereo not given) is 88.2% and 98.1%; for `CC(C)(C)c1ccc(O)c(C2CCCCC2)c1` it is 87%.
Take `CCOC(=O)/C=C/c1ccc([N+](=O)[O-])o1`: the growth is 36.7%.
`Cc1ccc(N=C=C(c2ccccc2)c2ccccc2)cc1`: the growth is 97.6%.
Same read-out and setting: the figure for `O=C1c2ccccc2C(=O)N1c1ccccc1` is 104%; for `NC(=O)/C=C/C(=O)c1c(Cl)cccc1Cl` it is -39.6% (active).
Still for that read-out and setting: in the case of `O=C(O)c1ccc2c3c(ncnc13)-c1ccccc1C2=O` it was 59.2%.
As for `O=C1N[C@H]2[C@H](CS[C@H]2CCCCC(=O)N(CCP(c2ccccc2)c2ccccc2)CCP(c2ccccc2)c2ccccc2)N1`, the growth was 59.3%.
Regarding `N#CSCc1c(Cl)cccc1Cl`, the growth was 12%.
Same read-out and setting: in the case of `CCN(CC)CC(C)(C)C(=O)/C=C/c1ccc(Cl)c(Cl)c1` it was -47.4% (active); in that of `C1=C(c2ccccc2)C(c2ccc(OCCN3CCCCC3)cc2)Oc2ccccc21` (stereo not given), 1.98% (active).
The same measure, in the same setting: in the case of `CC1OC2CC(=O)OC2C2=C1C(=O)c1c(O)cccc1C2=O` (stereo not given) it was -51.8% (active).
For `Cc1cc(C(C)(CC(C)C)c2ccc(O)c(C)c2)ccc1O`, the growth was 98.7%.
As to `CCCCCCC(C)c1ccccc1O` (stereo not given) (tested in a mixture with another compound), the growth is 113%.
As to `N#CSCC(=O)c1ccc(Cl)cc1`, the growth is -19.4% (active).
On to `Oc1c(Br)cc(Cl)cc1C(c1cc(Cl)cc(Br)c1O)C(Cl)(Cl)Cl`, for which the growth was 10.1%.
For `Cc1ccc2nc(-[n+]3cc4ccccc4cc3C)ccc2c1`, the growth is 14.5%.

The assay is the same for the next values; noted with them: 100 µM.
As for `O=C(O)c1c(Cl)c(Cl)c(Cl)c(Cl)c1-c1c2cc(I)c(=O)c(I)c-2oc2c(I)c(O)c(I)cc12`, the growth is 39.2%.
Take `COc1ccc(-c2cscc2N)cc1`: the growth was 52%.
As for `O=C(Nc1c(Cl)cccc1Cl)Oc1cccc2cccnc12`, the growth was 55.3%.
